{"source": "PubChem BioAssay (NCI)", "note": "This is part of a sample that, as a whole, favours compounds with a hit. Of some 83,000 tested, about 20% had one in any assay.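 Note: values are percent growth. 100 is the growth of untreated cells, values between 100 and 0 indicate rising inhibition; between -100 and 0 indicates cell death.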 A number with no mark means an inactive call. Active and inactive are the calls of the source. Rule for the calls: active = growth percent below 10; inactive = the rest.", "data": [{"test_system": "NCI-H522 lung", "test": "NCI-60 one-dose screen, 48 h (100 = growth as untreated, 0 = no growth, -100 = all killed)", "conditions": "10 µM", "values": [{"molecule": "NS(=O)(=O)Oc1ccc(-c2ccc3sccc3c2)cc1", "growth": "87.1%"}, {"molecule": "C=C(C)[C@@H]1CC[C@]2(COCCC#N)CC[C@]3(C)[C@H](CC[C@@H]4[C@@]5(C)Cc6c([nH]c7ccccc67)C(C)(C)[C@@H]5CC[C@]43C)[C@@H]12", "growth": "87%"}, {"molecule": "O=S(=O)(Oc1ccc(-c2ccc3sccc3c2)cc1)c1ccc(F)cc1", "growth": "87.7%"}, {"molecule": "Cc1nn(-c2ccccc2)c2nc(Cl)c(C=O)c(-c3ccccc3)c12", "growth": "106%"}, {"molecule": "Cc1ccc(S(=O)(=O)N/N=C2\\CCCc3ccccc32)cc1", "growth": "103%"}, {"molecule": "COc1ccc(-c2cc(-c3ccc(OC)c(OC)c3)nc(SCCCC(=O)NO)n2)cc1", "growth": "2.7% (active)"}, {"molecule": "CC(C)C[C@H](NC(=O)Cn1cccc(CNC(=O)c2ccccc2)c1=O)B(O)O", "growth": "-9.79% (active)"}, {"molecule": "CC[C@@H](C(=O)[C@@H](C)[C@@H](O)[C@H](C)[C@@H]1O[C@@H]([C@@H](CC)C(=O)O)CC[C@@H]1C)C1O[C@]2(C=CC(=O)[C@]3(CC[C@@](C)([C@H]4CC[C@](O)(CC)[C@H](C)O4)O3)O2)[C@H](C)C[C@@H]1C", "note": "(stereo partly specified)", "growth": "24.6%"}, {"molecule": "CCOC(=O)/C(=C(\\C)N)C1CC(=O)NC1=O", "note": "(stereo unspecified)", "growth": "102%"}, {"molecule": "COc1cc(-c2nn(-c3cccc(NC(=O)CCNc4ccc(N5CCOCC5)cc4)c3)cc2-c2ccncc2)ccc1Cl", "growth": "11.9%"}, {"molecule": "CC(=O)N[C@H](C(=O)N[C@@H](CCCNC(=N)N)C(=O)N[C@@H](CCCCN)C(=O)N[C@@H](CCCNC(=N)N)C(=O)N[C@]1(C)CCCCCC/C=C\\CCC[C@@](C)(C(=O)N[C@@H](CCCNC(=N)N)C(=O)N[C@@H](CCC(=O)O)C(=O)N[C@@H](CC(C)C)C(=O)N[C@H](C(=O)N[C@@H](CCC(=O)O)C(N)=O)C(C)C)NC(=O)[C@H](CCC(N)=O)NC(=O)[C@H](CC(C)C)NC(=O)[C@H](CC(C)C)NC(=O)[C@H](CCCNC(=N)N)NC(=O)[C@H](CCCNC(=N)N)NC(=O)[C@H](CC(C)C)NC1=O)C(C)C", "growth": "28.7%"}, {"molecule": "O=C1c2ccccc2C(=O)c2c1ccc1c(=O)n(-c3ccccc3C(F)(F)F)nnc21", "growth": "16.7%"}, {"molecule": "Cc1c(Cl)cccc1NC(=O)CCCl", "growth": "91%"}, {"molecule": "COc1cc(-c2csc(NC(=O)Nc3cc(C(F)(F)F)cc(C(F)(F)F)c3)n2)cc(OC)c1OC", "growth": "-14.6% (active)"}, {"molecule": "Nc1ccn(Cc2nnc(CCC(=O)c3nc4ccccc4[nH]3)o2)c(=O)n1", "growth": "84.2%"}, {"molecule": "O=C1C=C(Nc2cccc(Br)c2)c2ccccc2C1=O", "growth": "27.3%"}, {"molecule": "COc1cccc(N=Nc2cccc(OC)c2)c1", "growth": "73%"}, {"molecule": "C=CCN(CC=C)C(=O)[C@H](CC)[C@@H]1CC[C@@H](C)[C@@H]([C@H](C)[C@@H](O)[C@@H](C)C(=O)[C@H](CC)C2O[C@]3(C=C[C@@H](O)[C@]4(CC[C@@](C)([C@H]5CC[C@](O)(CC)[C@H](C)O5)O4)O3)[C@H](C)C[C@@H]2C)O1", "note": "(stereo partly specified)", "growth": "-2.7% (active)"}, {"molecule": "O=C1/C=C/[C@@H](O)[C@@H]2C[C@@H](O)C[C@H]2/C=C/CCC[C@@H](C(F)(F)F)O1", "growth": "88%"}, {"molecule": "CC[C@@H](C(=O)[C@@H](C)[C@@H](O)[C@H](C)[C@@H]1O[C@@H]([C@@H](CC)C(=O)N(CC)CC)CC[C@@H]1C)C1O[C@]2(C=CC(=O)[C@]3(CC[C@@](C)([C@H]4CC[C@](O)(CC)[C@H](C)O4)O3)O2)[C@H](C)C[C@@H]1C", "note": "(stereo partly specified)", "growth": "8.58% (active)"}, {"molecule": "O=S(=O)(O)c1ccc(Cl)cc1", "growth": "94.6%"}, {"molecule": "CCN(CC)CCOc1cccc2c1C(=O)c1ccccc1C2=O", "growth": "84.3%"}, {"molecule": "CC[C@@H]1NC(=O)[C@H]([C@H](O)[C@H](C)C/C=C/c2ccc(CN3C(=O)CCCC3=O)cc2)N(C)C(=O)[C@H](C(C)C)N(C)C(=O)[C@H](CC(C)C)N(C)C(=O)[C@H](CC(C)C)N(C)C(=O)[C@@H](C)NC(=O)[C@H](C)NC(=O)[C@H](CC(C)C)N(C)C(=O)[C@H](C(C)C)NC(=O)[C@H](CC(C)C)N(C)C(=O)CN(C)C1=O", "growth": "23.5%"}, {"molecule": "O=C(Nc1ccc(NS(=O)(=O)c2ccc(F)cc2)cc1)C12CC3CC(CC(C3)C1)C2", "growth": "86.4%"}, {"molecule": "C/C(=N\\O)c1ccc(NC(=O)CSc2nnc(-c3ccccc3)n2-c2ccccc2)cc1", "growth": "-34.7% (active)"}, {"molecule": "CC(=O)Nc1ccc2c(c1)C(=O)c1cccc(C(=O)O)c1-2", "growth": "108%"}]}]}
